# Measured values from the supplement of paper PMC8728848.
# The entries come from a sample that favours the strongest signals as a whole.
# Key:
# Experiment in all cases: glycan array binding signal (z-score within array); higher = stronger binding
# Conditions in all cases: glycan notation: IUPAC condensed, linker removed
# [1] = biological target: Fuc(a1-2)Gal(b1-3)GalNAc(b1-4)[Neu5Ac(a2-3)]Gal(b1-4)Glc
# How it was run: (§1)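 Negative Z-scores can be read as non-binding. The Z-score is calculated within each array and then averaged across arrays of one protein sequence at different concentrations or buffers and across linkers. Arrays, 3228 in all, were curated from the Consortium for Functional Glycomics database and kept only where the protein sequence was available.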
# [2] = biological target: Fuc(a1-2)Gal(b1-4)GlcNAc(b1-3)Gal(b1-4)GlcNAc(b1-3)Gal(b1-4)GlcNAc
# How it was run: as §1
# [3] = biological target: Fuc(a1-2)Gal(b1-4)[Fuc(a1-3)]GlcNAc(b1-3)[Neu5Ac(a2-6)Gal(b1-4)GlcNAc(b1-6)]Gal(b1-4)Glc
# How it was run: as §1
# Fuc(a1-2)Gal6S(b1-4)Glc = biological target: Fuc(a1-2)Gal6S(b1-4)Glc
# How it was run: as §1
# [4] = biological target: Fuc(a1-2)Gal6S(b1-4)Glc6S
# How it was run: as §1
# [5] = biological target: Fuc(a1-2)[Gal(a1-3)]Gal(b1-4)GlcNAc(b1-2)Man(a1-3)[Fuc(a1-2)[Gal(a1-3)]Gal(b1-4)GlcNAc(b1-2)Man(a1-6)]Man(b1-4)GlcNAc(b1-4)GlcNAc
# How it was run: as §1
# [6] = biological target: Fuc(a1-2)[Gal(a1-3)]Gal(b1-4)GlcNAc(b1-2)Man(a1-3)[Fuc(a1-2)[Gal(a1-3)]Gal(b1-4)GlcNAc(b1-2)Man(a1-6)]Man(b1-4)GlcNAc(b1-4)[Fuc(a1-6)]GlcNAc
# How it was run: as §1
# [7] = biological target: Fuc(a1-2)[GalNAc(a1-3)]Gal(b1-3)GlcNAc
# How it was run: as §1
# [8] = biological target: Fuc(a1-3)[Gal(b1-4)]GlcNAc(b1-6)GalNAc
# How it was run: as §1
# Gal(a1-3)Gal = biological target: Gal(a1-3)Gal
# How it was run: as §1
# [9] = biological target: Gal(a1-3)[Gal(a1-4)]Gal(b1-4)GlcNAc
# How it was run: as §1
# Gal(b1-3)GalNAc = biological target: Gal(b1-3)GalNAc
# How it was run: as §1
# [10] = biological target: Gal(b1-3)GlcNAc(b1-6)GalNAc
# How it was run: as §1
# [11] = biological target: Gal(b1-3)GlcNAc(b1-6)[Gal(b1-3)]GalNAc
# How it was run: as §1
# [12] = biological target: Gal(b1-3)[GlcNAc(b1-6)]GalNAc
# How it was run: as §1
# [13] = biological target: Gal(b1-3)[Neu5Ac(a2-6)]GalNAc
# How it was run: as §1
# [14] = biological target: Gal(b1-4)GlcNAc(b1-2)Man(a1-6)[Man(a1-3)]Man(b1-4)GlcNAc(b1-4)GlcNAc
# How it was run: as §1
# [15] = biological target: Gal(b1-4)GlcNAc(b1-2)[Gal(b1-4)GlcNAc(b1-4)]Man(a1-3)[GlcNAc(b1-4)][Gal(b1-4)GlcNAc(b1-2)Man(a1-6)]Man(b1-4)GlcNAc(b1-4)GlcNAc
# How it was run: as §1
# [16] = biological target: Gal(b1-4)GlcNAc(b1-2)[Gal(b1-4)GlcNAc(b1-6)]Man(a1-6)[GlcNAc(b1-4)][Gal(b1-4)GlcNAc(b1-2)Man(a1-3)]Man(b1-4)GlcNAc(b1-4)GlcNAc
# How it was run: as §1
# [17] = biological target: Gal(b1-4)GlcNAc(b1-3)Gal(b1-4)GlcNAc(b1-2)Man(a1-3)[Gal(b1-4)GlcNAc(b1-3)Gal(b1-4)GlcNAc(b1-2)Man(a1-6)]Man(b1-4)GlcNAc(b1-4)GlcNAc
# How it was run: as §1
# [18] = biological target: Gal(b1-4)GlcNAc(b1-3)Gal(b1-4)GlcNAc(b1-6)[Gal(b1-3)]GalNAc
# How it was run: as §1
# [19] = biological target: Gal(b1-4)GlcNAc(b1-6)[Gal(b1-3)]GalNAc
# How it was run: as §1
# Gal3S(b1-3)GlcNAc = biological target: Gal3S(b1-3)GlcNAc
# How it was run: as §1
# GlcA(b1-3)Gal = biological target: GlcA(b1-3)Gal
# How it was run: as §1
# [20] = biological target: GlcNAc(b1-2)[GlcNAc(b1-4)]Man(a1-3)[GlcNAc(b1-4)][GlcNAc(b1-2)[GlcNAc(b1-6)]Man(a1-6)]Man(b1-4)GlcNAc(b1-4)[Fuc(a1-6)]GlcNAc
# How it was run: as §1
# [21] = biological target: GlcNAc(b1-3)Gal(b1-4)GlcNAc(b1-6)[Gal(b1-3)]GalNAc
# How it was run: as §1
# [22] = biological target: GlcNAc(b1-6)Gal(b1-4)GlcNAc
# How it was run: as §1
# Kdn(a2-3)Gal(b1-3)GalNAc = biological target: Kdn(a2-3)Gal(b1-3)GalNAc
# How it was run: as §1
# [23] = biological target: Neu5Ac(a2-3)Gal(b1-3)GalNAc6S
# How it was run: as §1
# [24] = biological target: Neu5Ac(a2-3)Gal(b1-4)GlcNAc(b1-3)Gal(b1-4)GlcNAc(b1-6)[Gal(b1-3)]GalNAc
# How it was run: as §1
# [25] = biological target: Neu5Ac(a2-3)Gal(b1-4)GlcNAc(b1-6)[Gal(b1-3)]GalNAc
# How it was run: as §1
# [26] = biological target: Neu5Ac(a2-3)Gal(b1-4)[Fuc(a1-3)]GlcNAc(b1-3)Gal(b1-4)GlcNAc
# How it was run: as §1
# [27] = biological target: Neu5Ac(a2-6)Gal(b1-4)GlcNAc(b1-2)[Neu5Ac(a2-6)Gal(b1-4)GlcNAc(b1-4)]Man(a1-3)[GlcNAc(b1-4)][Neu5Ac(a2-6)Gal(b1-4)GlcNAc(b1-2)[Neu5Ac(a2-6)Gal(b1-4)GlcNAc(b1-6)]Man(a1-6)]Man(b1-4)GlcNAc(b1-4)GlcNAc
# How it was run: as §1
# [28] = biological target: Neu5Ac(a2-6)Gal(b1-4)GlcNAc(b1-3)Gal(b1-4)GlcNAc(b1-3)Gal(b1-4)GlcNAc
# How it was run: as §1
# [29] = biological target: Neu5Ac(a2-6)Gal(b1-4)GlcNAc(b1-3)Gal(b1-4)GlcNAc(b1-6)[Gal(b1-3)]GalNAc
# How it was run: as §1
# [30] = biological target: Neu5Ac(a2-6)Gal(b1-4)GlcNAc(b1-6)[Gal(b1-3)]GalNAc
# How it was run: as §1
# [31] = biological target: Neu5Ac(a2-6)GalNAc(b1-4)GlcNAc
# How it was run: as §1
# [32] = biological target: Neu5Ac(a2-8)Neu5Ac(a2-8)Neu5Ac(a2-3)[GalNAc(b1-4)]Gal(b1-4)Glc
# How it was run: as §1
# [33] = biological target: Neu5Gc(b2-6)Gal(b1-4)GlcNAc
# How it was run: as §1
binder,measurement,setting,value
Fm1D (Escherichia coli) (protein) FSCNVDGGSSIGAGTTSVYVNLDPVIQPGQNLVVDLSQHISCWNDYGGWYDTDHINLVQGSAFAGSLQSYKGSLYWNNVTYPFPLTTNTNVLDIGDKTPMPLPLKLYITPVGAAGGVVIKAGEVIARIHMYKIATLGSGNPRNFTWNIISNNSVVMPTHHHHHH,glycan array binding signal (z-score),[1],-0.146
same,glycan array binding signal (z-score),[2],-0.144
same,glycan array binding signal (z-score),[3],-0.143
same,glycan array binding signal (z-score),Fuc(a1-2)Gal6S(b1-4)Glc,-0.149
same,glycan array binding signal (z-score),[4],-0.14
same,glycan array binding signal (z-score),[5],-0.142
same,glycan array binding signal (z-score),[6],-0.143
same,glycan array binding signal (z-score),[7],-0.146
same,glycan array binding signal (z-score),[8],-0.139
same,glycan array binding signal (z-score),Gal(a1-3)Gal,-0.142
same,glycan array binding signal (z-score),[9],-0.125
same,glycan array binding signal (z-score),Gal(b1-3)GalNAc,2.2
same,glycan array binding signal (z-score),[10],-0.12
same,glycan array binding signal (z-score),[11],3.7
same,glycan array binding signal (z-score),[12],4.94
same,glycan array binding signal (z-score),[13],3.04
same,glycan array binding signal (z-score),[14],-0.144
same,glycan array binding signal (z-score),[15],-0.147
same,glycan array binding signal (z-score),[16],-0.151
same,glycan array binding signal (z-score),[17],-0.138
same,glycan array binding signal (z-score),[18],3.82
same,glycan array binding signal (z-score),[19],10.7
same,glycan array binding signal (z-score),Gal3S(b1-3)GlcNAc,-0.132
same,glycan array binding signal (z-score),GlcA(b1-3)Gal,-0.143
same,glycan array binding signal (z-score),[20],-0.144
same,glycan array binding signal (z-score),[21],4.57
same,glycan array binding signal (z-score),[22],-0.134
same,glycan array binding signal (z-score),Kdn(a2-3)Gal(b1-3)GalNAc,-0.14
same,glycan array binding signal (z-score),[23],-0.141
same,glycan array binding signal (z-score),[24],1.11
same,glycan array binding signal (z-score),[25],5.29
same,glycan array binding signal (z-score),[26],-0.14
same,glycan array binding signal (z-score),[27],-0.142
same,glycan array binding signal (z-score),[28],-0.146
same,glycan array binding signal (z-score),[29],11.5
same,glycan array binding signal (z-score),[30],3.09
same,glycan array binding signal (z-score),[31],-0.144
same,glycan array binding signal (z-score),[32],-0.152
same,glycan array binding signal (z-score),[33],-0.143
